aSyn UTR act: Activators via SNCA 5'UTR binding, MLPCN | alpha-synuclein 5'UTR reporter, activators screen | activity score, % (tested at 7.5 µM), hits read low | 7.1% of 300,000 active | AID 1814; in the data active = activity score below about -60%
Of the large screens only hits and unclear results are named; the others gave an inactive call. Only a sample is shown.

CCCCCC(=O)Nc1ccc2ccccc2c1	aSyn UTR act -174.7
Nc1c(C(=O)c2ccccc2)sc2nsc(SCCN3CCCC3)c12	aSyn UTR act -87
O=C(Nc1nnc(SCc2ccc(F)cc2)s1)c1ccc2ncsc2c1	aSyn UTR act -100
Cc1ccnc(NC(=O)c2ccc(S(=O)(=O)N3CCC(C)CC3)cc2)c1	aSyn UTR act -117.9
CCS(=O)(=O)N1Cc2ccccc2CC1C(=O)Nc1nc2c(C)cccc2s1 (centres undefined)	aSyn UTR act -69
Cc1nnc(SCCC(=O)Nc2nc(-c3ccccc3)ns2)s1	aSyn UTR act -85.9
CC1CCN(S(=O)(=O)c2ccc(C(=O)Nc3ccccn3)cc2)CC1	aSyn UTR act -119.8
CC(C)(C)C1CCC(OC(=O)CN2CCOCC2)CC1 (centres undefined)	aSyn UTR act -108
Fc1ccc(SCCc2ccccn2)cc1	aSyn UTR act -97
CC(=O)Nc1nnc(SCc2ccccc2F)s1	aSyn UTR act -75.9
CC(/C=N/NC(=O)c1nnn(-c2nonc2N)c1C(C)C)=C\c1ccccc1	aSyn UTR act -81.4
CCOC(=O)c1ccc2c(c1)nc(-c1ccccn1)n2CC	aSyn UTR act -134
CCCc1ccc(C(=O)O/N=C(\N)c2ccccn2)cc1	none
CCOc1ccccc1/C=C/C(=O)c1ccc(Cl)cc1	aSyn UTR act -79.7
CCOC(=O)c1csc(NC(=O)c2cc3ccccc3o2)n1	aSyn UTR act -125.2
Cc1cccc(NC(=O)CCOc2ccccc2)c1	aSyn UTR act -74
COC(=O)/C(C#N)=C/c1c(N2CCN(c3ccccc3)CC2)nc2ccccn2c1=O	aSyn UTR act -65
Oc1c(Br)cc(Br)cc1/C=N/Nc1ccc(Cl)nn1	none
Cc1ccc(O)c(NC(=O)c2noc3c2CCc2ccccc2-3)c1	aSyn UTR act -122.1
Cc1ccc(NC(=O)C2CCCN(c3ncccn3)C2)c(C)c1 (centres undefined)	aSyn UTR act -78.5
Cc1cc(OCC(=O)NC2CCCCC2)ccc1Cl	aSyn UTR act -62
CCCOC1CCCN(C(=O)CCc2nnc(-c3ccc4c(c3)OCO4)o2)C1 (centres undefined)	aSyn UTR act -73
CC(C)(C)c1cc[n+](C2=C([O-])c3ccccc3C(=O)/C2=N\S(=O)(=O)c2cccs2)cc1	none
CC(=O)Nc1cccc(Oc2ccc(-c3noc(C)n3)cc2)c1	aSyn UTR act -193.6
O=C(NNC(=O)c1cccc2ccccc12)c1ccc2c(c1)OCO2	aSyn UTR act -94
O=C(O)c1ccc(Cn2cnc3scc(-c4ccccc4)c3c2=O)cc1	aSyn UTR act -142
Cc1ccc(N=C2NC(=O)/C(=C/c3cccn3C)S2)cc1C	aSyn UTR act -127.3
COc1cccc(NC(=O)c2ccc(OC(F)(F)F)cc2)c1	aSyn UTR act -153.2
CCCOc1ccc(C(=O)C(CN2CCOCC2)c2ccccc2)cc1 (centres undefined)	aSyn UTR act -120
COc1ccc(/C(N)=N/OC(=O)c2cccs2)cc1OC	aSyn UTR act -186
O=C(CCCc1ccccc1)Nc1cccnc1	aSyn UTR act -82
CCOc1ccc(OCc2cccc(C(=O)O)c2)cc1	none
COc1cc(NC(=O)CN2CCC(C)CC2)c(C)cc1[N+](=O)[O-]	aSyn UTR act -81.7
CCCCC(=O)Nc1cccc(-c2cn3ccccc3n2)c1	aSyn UTR act -77.9
O=C(Nc1nnc(Cc2ccccc2F)s1)Nc1ccccc1F	aSyn UTR act -99
CC(C)(C)c1ccc(C(=O)Nc2cccc([N+](=O)[O-])c2)cc1	aSyn UTR act -193
O=C(N/N=C/c1cc(Br)cs1)c1ccc2c(c1)OCCO2	aSyn UTR act -344
COc1ccc(OCCn2cnc3ccccc32)cc1	aSyn UTR act -70
O=C(/C=C/c1ccccc1O)c1ccc(Cl)cc1	aSyn UTR act -188.9
COc1ccc(NC(=O)c2ccccn2)cc1	none
COc1ccc(OC)c(Nc2nc(NCCO)c3ccccc3n2)c1	aSyn UTR act -68
O=C(COc1ccc(Cl)cc1Cl)c1ccc[nH]1	aSyn UTR act -93.6
COCCCNC(=O)CCC(=O)Nc1ccc2nc(N3CCOCC3)cc(C)c2c1	aSyn UTR act -86
COc1ccc(CCN2CC(C(=O)N(C)Cc3ccc(C)o3)CCC2=O)cc1 (centres undefined)	aSyn UTR act -86.9
CC(=O)Nc1cccc(NC(=O)CSc2ncc(-c3ccccc3)[nH]2)c1	aSyn UTR act -80
Cc1cccc(NC(=O)c2cc3ccccc3o2)c1	aSyn UTR act -272
Cc1nc(NC(=S)Nc2ccccc2)sc1C	aSyn UTR act -165.6
COc1ccc(NC(=O)Nc2ccccc2OC)cc1	aSyn UTR act -96
Cc1cccc(N(C)S(=O)(=O)c2ccc(-c3cc(C)no3)s2)c1	none
CC(=O)c1cccc(NC(=O)c2sc(Cl)nc2C)c1	aSyn UTR act -65.4
CC(=O)NC(=C(Cl)Cl)S(=O)(=O)c1ccccc1	aSyn UTR act -137
S=C(Nc1ccccc1)Nc1cccc(Cl)c1Cl	aSyn UTR act -67
COc1cc2ccccc2cc1C(=O)Nc1ccc(Cc2ccncc2)cc1	aSyn UTR act -129
CCc1ccc(C2C(=O)c3ccccc3C2=O)cc1	aSyn UTR act -74.3
O=C(CCc1nc2ccccc2c(=O)[nH]1)Nc1nc(-c2cccs2)cs1	aSyn UTR act -89
Cc1ccc(C(=O)CCNc2ccc(Br)cc2)o1	aSyn UTR act -99
O=c1nc(Nc2ccc(OCc3ccccc3)cc2)sc2ncccc12	aSyn UTR act -96
CCOC(=O)c1cnc(Nc2nc3ccccc3o2)nc1C	none
N/C(Cc1nc(-c2ccc(Cl)cc2)cs1)=N/O	aSyn UTR act -67.3
Brc1ccc(-c2noc(C3CCCCC3)n2)cc1	aSyn UTR act -143
COc1ccc2c(c1)CCc1c(C(=O)N3CCCc4ccccc43)noc1-2	aSyn UTR act -65.6
CCN=c1scc(-c2ccco2)n1/N=C/c1ccc(OC)c(O)c1	aSyn UTR act -228
O=C(NCc1ccco1)c1ccc2ccccc2c1	aSyn UTR act -64
O=C(Nc1ccccc1Br)c1cc(=O)c2ccccc2o1	aSyn UTR act -184
O=C(CSc1ccccc1)NC1CCCCCC1	aSyn UTR act -82
CNC(=O)c1c(Br)cnn1-c1ccc(C)cc1	aSyn UTR act -158
C=C(C)Cn1cnc2c(oc3nc4c(cc32)CCCC4)c1=O	aSyn UTR act -85.0
COC(=O)/C(C#N)=C1/C=Cc2ccccc2N1	aSyn UTR act -99.3
C=CCNC(=O)C1CC(=O)N(c2ccc(OCC(=O)Nc3ccccc3)cc2)C1 (centres undefined)	aSyn UTR act -94
CS(=O)(=O)N1N=C(c2ccc3nccnc3c2)CC1c1ccccc1 (centres undefined)	aSyn UTR act -79
COc1ccc2nc(C)cc(Nc3ccc(N4CCN(C)CC4)cc3)c2c1	aSyn UTR act -87
Cc1ccc(NC(=O)Nc2ccc3c(c2)OCO3)cc1F	aSyn UTR act -109
Cc1ccc(C)n1-c1cccc(NC(=O)c2ccccc2)c1	aSyn UTR act -72.7
CC(C)/C(=N/Nc1ccccc1[N+](=O)[O-])c1ccccc1	aSyn UTR act -86
N/C(=N\OC(=O)Cc1cccc2ccccc12)c1ccccn1	aSyn UTR act -156
COC(=O)c1ccc(NC(=O)c2ccc3nsnc3c2)cc1	aSyn UTR act -111.2
COc1ccc(/C=C2\SC(=O)N(CCNC(=O)C3CC4C=CC3C4)C2=O)cc1 (centres undefined)	aSyn UTR act -194
O=C(Nc1nc2ccccc2[nH]1)C1CCCO1 (centres undefined)	aSyn UTR act -79
COc1ccc(Nc2cnn(-c3nc4ccccc4s3)c(=O)c2Cl)cc1	aSyn UTR act -139
Cc1ccsc1C(=O)NCCc1nnc2ccccn12	aSyn UTR act -78
COC(=O)c1ccccc1NC1=C/C(=N\S(=O)(=O)c2cccs2)c2ccccc2C1=O	aSyn UTR act -91
COC(=O)c1ccc2[nH]c3c(c2c1)CC(C)CC3 (centres undefined)	aSyn UTR act -96
COc1ccc2cc3cc(C(=O)N4CCCC(C)C4)oc3nc2c1 (centres undefined)	aSyn UTR act -64
O=C(Nc1nnc(C23CC4CC(CC(C4)C2)C3)s1)c1ccco1	aSyn UTR act -89

Compound activity: PubChem, Broad Institute
